# Results: PubChem BioAssay (NCATS)
# “And” between values parts separate entries of the source, which are not always exact repeats. Equal values may be shown once. Inconclusive results are not listed. Where a call stands in place of a potency, no number is given. Unmarked numbers belong to inactive results. The source made the active and inactive calls. The call rests on the fitted dose curve; in most records, active means well fitted curve in the direction sought with a large enough effect; inconclusive means small, poorly fitted or top-dose-only effect, or another doubt; inactive means no such curve, though single readings can be large; an effect the other way counts as inactive or inconclusive.
# Assays:
# [1] = Viability qHTS for spleen associated tyrosine kinase inhibitor (SYKi) drug resistant MV4-11 cells (AID 1963824); conditions: SYKi-resistant MV4-11 viability, CellTiter-Glo, 72 h; series mostly up to 45 µM; further: nearly all actives have a fitted effect of over 35% in size; further: potency means the concentration at half of the fitted maximal effect
# Method in brief: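 CellTiter-Glo luminescence, read 10 min after reagent addition, reports viability after a 72 hr compound exposure. Cells are an MV4-11 line made resistant to SYK inhibition, seeded at 500 per well onto compound-containing plates.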
# [2] = Quantitative highthroughput screen to assess conditional lethalithy of NOMO1 cells grown in RPMI1640 with untreated serum (RPMI+s) (AID 1963876); conditions: NOMO1 AML cells in RPMI+serum, CellTiter-Glo viability, 48 h; series mostly up to 45.8 µM; further: nearly all actives have a fitted effect of over 35% in size; further: potency means the concentration at half of the fitted maximal effect
# Method in brief: (§1)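 Each medium arm—HPLM with 10% dialyzed FBS, or RPMI1640 with 5 mM glucose and 10% untreated or dialyzed FBS—was screened against an 11-point, 3-fold compound titration for 48 h at 37 °C, with CellTiter-Glo luminescence as endpoint.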
# [3] = Quantitative highthroughput screen to assess conditional lethalithy of NOMO1 cells grown in RPMI1640 with dialyzed fetal bovine serum (RPMI+ds) (AID 1963877); conditions: NOMO1 in RPMI+dialyzed FBS viability, ATP luminescence, 48 h; series mostly up to 45.8 µM; further: nearly all actives have a fitted effect of over 30% in size; further: potency means the concentration at half of the fitted maximal effect
# Method in brief: as §1
# [4] = Quantitative highthroughput screen to assess conditional lethalithy of P12 Ichikawa cells grown in RPMI1640 with untreated serum (RPMI+s) (AID 1963881); conditions: ATP luminescence, 48 h; Potency: viability; series mostly up to 45.8 µM; further: nearly all actives have a fitted effect of over 35% in size; further: potency means the concentration at half of the fitted maximal effect
# Method in brief: as §1
# [5] = Quantitative highthroughput screen to assess conditional lethalithy of SEM cells grown in Human Plasma-Like Medium with dialyzed fetal bovine serum (HPLM+ds) (AID 1963882); conditions: SEM B-ALL cells in HPLM+ds, CellTiter-Glo viability, 48 h; series mostly up to 45.8 µM; further: nearly all actives have a fitted effect of over 35% in size; further: potency means the concentration at half of the fitted maximal effect
# Method in brief: as §1
# [6] = Quantitative highthroughput screen to assess conditional lethalithy of P12 Ichikawa cells grown in Human Plasma-Like Medium with dialyzed fetal bovine serum (HPLM+ds) (AID 1963879); conditions: ATP luminescence, 48 h; Potency: viability; series mostly up to 45.8 µM; further: nearly all actives have a fitted effect of over 35% in size
# Method in brief: as §1
# [7] = Quantitative highthroughput screen to assess conditional lethalithy of P12 Ichikawa cells grown in RPMI1640 with dialyzed fetal bovine serum (RPMI+ds) (AID 1963880); conditions: ATP luminescence, 48 h; Potency: P12-Ichikawa viability; series mostly up to 45.8 µM; further: nearly all actives have a fitted effect of over 35% in size
# Method in brief: as §1
# [8] = Cellular viability qHTS for adrenocortical cancer (ACC) cell line SW-13 (AID 1963989); conditions: SW-13 ACC cells viability, CellTiter-Glo, 48 h; activity (max response): hits give low values; further: nearly all actives have a fitted effect of over 65% in size; further: potency means the concentration at half of the fitted maximal effect;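 on activity (max response): cells grown in serum-free medium with ITS supplement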
# Method in brief: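 Viability was read as CellTiter-Glo luminescence after 48 h compound treatment (up to 46 uM final) of SW-13 cells grown serum-free; titration curves were fit with a four-parameter logistic model to give IC50 and efficacy.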
# [9] = Cellular viability qHTS for adrenocortical cancer (ACC) cell line NCI-H295R (AID 1963990); conditions: CellTiter-Glo ATP luminescence, 48 h; series mostly up to 46.1 µM; further: nearly all actives have a fitted effect of over 60% in size; further: potency means the concentration at half of the fitted maximal effect
# Method in brief: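 CellTiter-Glo ATP luminescence, read 48 h after compound addition, measured viability of NCI-H295R adrenocortical cells grown serum-free with ITS. Final concentrations spanned up to 46 uM. Data normalized to DMSO and doxorubicin, fitted for IC50 and maximal response.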
# [10] = Quantitative highthroughput screen to assess conditional lethalithy of SEM cells grown in RPMI1640 with unreated serum (RPMI+s) (AID 1963883); conditions: SEM B-ALL cells, CellTiter-Glo viability, 48 h; series mostly up to 45.8 µM; further: nearly all actives have a fitted effect of over 35% in size
# Method in brief: as §1
smiles,measurement,setting,value
C=CCN1CCC2(C)c3cc(O)ccc3C[C@H]1[C@H]2C,Potency,[1],inactive
COc1ccc2c(c1OC)CN1CCc3cc4c(cc3C1C2)OCO4 (stereo not given),Potency,[1],4.11 µM (active)
same,Potency,[2],1480 nM (active)
same,Potency,[3],1660 nM (active)
same,Potency,[4],1870 nM (active)
same,Potency,[5],1050 nM (active)
CN(C)CCc1ccc(O)cc1,Potency,[1],inactive
same,Potency,[2],inactive
same,Potency,[3],inactive
same,Potency,[6],inactive
same,Potency,[7],inactive
same,Potency,[4],inactive
same,Potency,[5],inactive
same,activity (max response),[8],-2.47%
same,Potency,[9],inactive
O=[N+]([O-])c1cc([As](=O)(O)O)ccc1O,Potency,[1],inactive
same,activity (max response),[8],2.65%
same,Potency,[9],inactive
CCC(CC)(CNC(=O)CCCO)c1cccc(OC)c1,Potency,[1],inactive
same,activity (max response),[8],8.71%
same,Potency,[9],inactive
C[C@H]1O[C@@H](O[C@H]2[C@@H](O)C[C@H](O[C@H]3[C@@H](O)C[C@H](O[C@H]4CC[C@@]5(C)[C@H](CC[C@@H]6[C@@H]5CC[C@]5(C)[C@@H](C7=CC(=O)OC7)CC[C@]65O)C4)O[C@@H]3C)O[C@@H]2C)C[C@H](O)[C@@H]1O,Potency,[1],47.3 nM (active) and 38.5 nM (active)
same,Potency,[8],18.4 nM (active)
same,Potency,[9],65.1 nM (active)
C[C@]12CCC(=O)C=C1CC[C@@H]1[C@H]3CC[C@](C)(O)[C@@]3(C)CC[C@@H]12,Potency,[1],21.9 µM (active)
same,Potency,[3],inactive
same,Potency,[6],inactive
same,Potency,[5],inactive
same,Potency,[10],inactive
same,Potency,[9],28200 nM (active)
C#C[C@]1(O)CC[C@H]2[C@@H]3CCC4=CC(=O)CCC4=C3C=C[C@@]21CC,Potency,[1],inactive
same,activity (max response),[8],13.9%
same,Potency,[9],inactive
COc1c2c(cc3c1OCO3)CCN(C)C2,Potency,[1],inactive
same,activity (max response),[8],-10%
same,Potency,[9],inactive
C[C@]12CC[C@H]3[C@@H](CC[C@@]45O[C@@H]4C(O)=C(C#N)C[C@]35C)[C@@H]1CC[C@@H]2O,Potency,[1],6.61 µM (active)
same,activity (max response),[8],-12.1%
same,Potency,[9],28200 nM (active)
CCCCOC(=O)c1ccccc1C(=O)OCc1ccccc1,Potency,[1],17.2 µM (active)
same,activity (max response),[8],0.138%
same,Potency,[9],inactive
Nc1nc(N)nc(NC2CC2)n1,Potency,[1],inactive
same,activity (max response),[8],-6.71%
same,Potency,[9],inactive
